{"source": "PubChem BioAssay (Tox21)", "note": "“And” between values parts separate entries of the source, which are not always exact repeats. Equal entries are not always repeated. Records with an inconclusive call do not appear. A call without a number means that no potency is given here. The source made the active and inactive calls. Calls follow the shape of the dose curve; as a rule, active = well fitted activation curve with a large enough effect in the repeat runs; inconclusive = weak or mixed curves; inactive = flat fitted curve, though single readings scatter. Potency is read from the fitted curve at half-maximal effect.", "data": [{"assay": "A CellTox Green Cytotoxicity Assay to monitor cytotoxicity in HEK293 cells - 24 hour (AID 1224875); also: nearly all actives have a fitted effect of over 45% in size", "details": "CellTox Green fluorescence; series mostly up to 76.8 µM", "description": "National Center for Advancing Translational Sciences [NCATS]\nNIH Chemical Genomics Center [NCGC]\nU.S. Environmental Protection Agency [EPA]\nNational Institutes of Environmental Health Sciences [NIEHS]\nNational Toxicology Program [NTP]\nCell-based models are critical for drug discovery. Determining the natural cytotoxic effects resulting from test compounds is an essential research activity. A CellTox Green Cytotoxicity Assay to monitor cytotoxicity in real time of continues cell culture during 40 hours of the compound treatment was used to screen Tox21 10K library compounds in Hek293 cells. CellTox Green Cytotoxicity Assay is a nonlytic, homogeneous, biofluorescent method to measure cytotoxicity in cell culture after experimental manipulation. The assay system uses a proprietary asymmetric cyanine dye that is excluded from viable cells but preferentially stains the dead cell's DNA. […] Viable cells produce no appreciable increases in fluorescence. Therefore, the fluorescence signal produced by the binding interaction with dead cell DNA is proportional to cytotoxicity.\nThe mixture of Hek293 cell suspension and reagents were dispensed at 600cells/6 ul/well in 1536-well tissue culture treated black solid bottom plates using a Multidrop dispenser. After the assay plates were incubated at a 37 C/5% CO2 incubator for 5 hours, 23 nL of compounds dissolved in DMSO, positive and negative controls was transferred to the assay plate by a pintool work station. The plates were incubated at 37 C for 40 hours. The fluorescence intensity were measured at 0h, 8h, 16h, 24h, 32h and 40h time points using ViewLux plate reader during compound treatment.", "values": [{"compound": "N#Cc1cccnc1", "Potency": "inactive"}, {"compound": "CC(C)Nc1ccc(Nc2ccccc2)cc1", "Potency": "48.8 µM (active) and 54.9 µM (active)"}, {"compound": "ClC(Cl)(Cl)c1ccccc1", "Potency": "inactive"}, {"compound": "CCC[CH2][Sn]([Cl])([Cl])[CH2]CCC", "Potency": "556 nM (active) and 2.19 µM (active)"}, {"compound": "S=c1[nH]c2ccccc2[nH]1", "Potency": "inactive"}, {"compound": "C=CC(=O)OCC(CC)(COC(=O)C=C)COC(=O)C=C", "Potency": "inactive"}, {"compound": "COP(=S)(OC)Oc1ccc(S(=O)(=O)N(C)C)cc1", "Potency": "inactive"}, {"compound": "CCC(=O)Nc1ccc(Cl)c(Cl)c1", "Potency": "inactive"}, {"compound": "COc1ccc(CO)cc1", "Potency": "inactive"}, {"compound": "C[N+](C)(C)CC(=O)O", "Potency": "inactive"}, {"compound": "Oc1ccc(Cl)cc1Cl", "Potency": "inactive"}, {"compound": "C[N+](C)(C)CC(=O)[O-]", "Potency": "inactive"}, {"compound": "CC1CC(=O)O1", "note": "(stereo not given)", "Potency": "inactive"}, {"compound": "CCOP(=O)(OCC)OCC", "Potency": "inactive"}, {"compound": "CCOP(=S)(OCC)SCSC(C)(C)C", "Potency": "inactive"}, {"compound": "CN(C)c1nc(=O)n(C2CCCCC2)c(=O)n1C", "Potency": "inactive"}, {"compound": "COC(=O)Nc1nc2ccccc2[nH]1", "Potency": "inactive"}, {"compound": "O=C1C(Cl)=C(Cl)C(=O)c2ccccc21", "Potency": "3.9 µM (active) and 6.92 µM (active)"}, {"compound": "COP(=S)(OC)Oc1ccc(Sc2ccc(OP(=S)(OC)OC)cc2)cc1", "Potency": "inactive"}, {"compound": "CS(=O)(=O)NC(=O)c1cc(Oc2ccc(C(F)(F)F)cc2Cl)ccc1[N+](=O)[O-]", "Potency": "inactive"}, {"compound": "OCCOCCO", "Potency": "inactive"}, {"compound": "CCCCOCCOC(C)=O", "Potency": "inactive"}, {"compound": "C[C@]12CC[C@H]3[C@@H](CCC4=CC(=O)CC[C@@H]43)[C@@H]1CC[C@@H]2O", "Potency": "inactive"}, {"compound": "COc1ccc(O)c(C(C)(C)C)c1", "Potency": "inactive"}, {"compound": "CN(C)c1ccccc1", "Potency": "inactive"}, {"compound": "CCNCC", "Potency": "inactive"}, {"compound": "CC1(C)Cc2cccc(O)c2O1", "Potency": "inactive"}, {"compound": "O=[N+]([O-])c1ccc(Cl)c([N+](=O)[O-])c1", "Potency": "39.5 µM (active)"}, {"compound": "CC(C)(c1ccccc1)c1ccc(O)cc1", "Potency": "21.7 µM (active) and 43.6 µM (active)"}, {"compound": "CC(C)(O)C#N", "Potency": "inactive"}, {"compound": "CCOS(=O)(=O)OCC", "Potency": "inactive"}, {"compound": "COc1ccc(C=O)cc1OC", "Potency": "inactive"}, {"compound": "N#Cc1c(Cl)c(Cl)c(Cl)c(C#N)c1Cl", "Potency": "12.1 µM (active) and 9.77 µM (active)"}, {"compound": "CCOP(=S)(OCC)SCn1c(=O)oc2cc(Cl)ccc21", "Potency": "inactive"}, {"compound": "Clc1cccc(Cl)c1", "Potency": "inactive"}, {"compound": "ClCC(Cl)CCl", "Potency": "inactive"}, {"compound": "CC(C)(O)C(=O)Nc1ccc([N+](=O)[O-])c(C(F)(F)F)c1", "Potency": "inactive"}, {"compound": "CCCCSP(=O)(SCCCC)SCCCC", "Potency": "inactive"}, {"compound": "CCOC(=O)c1ccccc1N", "Potency": "inactive"}, {"compound": "N#CCCCCC#N", "Potency": "inactive"}]}]}
